PubChem BioAssay (EPA / NIEHS)
Where “and” joins values, the source holds several entries; their conditions need not be identical. Equal values may be shown once. Records with an inconclusive call do not appear. The source holds several records for some structures; these can differ, active in one and inactive in another. Calls of active or inactive are those of the source. The calls were made as follows: active = hit-call score of the fitted dose curve at least 0.9, where 1 is the maximum; inconclusive = response in the unintended direction; inactive = score below 0.9.

target: Retinoic acid receptor RXR-alpha (Homo sapiens) (UniProt P19793); assay: OT_NURR1_NURR1RXRa_1440: Odyssey Thera (OT) 24-hour HEK293T Protein Complementation Assay for Nurr1/retinoid X receptor (RXR) (AID 2283386)
Sequence (P19793 whole entry, looked up, the tested form may be a part): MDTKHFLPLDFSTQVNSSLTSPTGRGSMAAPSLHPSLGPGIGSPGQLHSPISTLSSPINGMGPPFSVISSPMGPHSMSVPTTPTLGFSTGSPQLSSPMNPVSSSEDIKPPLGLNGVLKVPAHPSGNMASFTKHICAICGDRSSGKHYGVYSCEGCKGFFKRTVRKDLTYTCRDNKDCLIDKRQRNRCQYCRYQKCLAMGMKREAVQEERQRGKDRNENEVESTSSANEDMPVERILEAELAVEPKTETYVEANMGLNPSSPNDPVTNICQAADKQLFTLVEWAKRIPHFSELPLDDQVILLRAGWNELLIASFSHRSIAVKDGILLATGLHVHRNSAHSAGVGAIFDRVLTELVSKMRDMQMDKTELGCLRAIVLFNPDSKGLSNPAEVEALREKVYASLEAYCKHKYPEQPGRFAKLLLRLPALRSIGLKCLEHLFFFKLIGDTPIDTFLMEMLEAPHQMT
Protocol: OT_NURR1_NURR1RXRa_1440 is a cell-based assay that uses HEK293T, a human kidney cell line, with measurements taken at 24 hours after chemical dosing in a 384-well plate.OT_NURR1_NURR1RXRa_1440 is one of one assay component(s) measured or calculated from the OT_NURR1_NURR1RXRa_1440 assay. It is designed to make measurements of protein fragment complementation, a form of binding reporter, as detected with fluorescence intensity signals by Protein-fragment Complementation technology.Data from the assay component OT_NURR1_NURR1RXRa_1440 was analyzed into 1 assay endpoint. This assay endpoint, OT_NURR1_NURR1RXRa_1440, was analyzed in the positive analysis fitting direction relative to DMSO as the negative control and baseline of activity. Using a type of binding reporter, measures of receptor for gain-of-signal activity can be used to understand the binding at the pathway-level as they relate to the gene RXRA. Furthermore, this assay endpoint can be referred to as a primary readout, because the performed assay has only produced 1 assay endpoint. To generalize the intended target to other relatable targets, this assay endpoint is annotated to the nuclear receptor intended target family, where the subfamily is non-steroidal.
Protein-fragment complementation assay, or PCA, is a method for the identification and quantification of protein-protein interactions. In the PCA, the proteins of interest ("bait" and "prey") are each covalently linked to fragments of a third protein (e.g. DHFR, which acts as a "reporter"). Interaction between the bait and the prey proteins brings the fragments of the reporter protein in close proximity to allow them to form a functional reporter protein whose activity can be measured.

| Compound | outcome | AC50 |
| --- | --- | --- |
| NC(=O)N(O)[C@@H]1C=C[C@H](Oc2cccc(Oc3ccc(F)cc3)c2)C1 | inactive | – |
| COCC(C)OCC(C)O (stereo not given) | inactive | – |
| OCCC(F)(F)C(F)(F)C(F)(F)C(F)(F)C(F)(F)C(F)(F)F | inactive | – |
| N#C[C@@H]1CC(F)(F)CN1C(=O)CNC1CC2CCC(C1)N2c1ncccn1 (stereo not given in full) | inactive | – |
| CCCCC(CC)COC(=O)CCCCC(=O)OCc1ccccc1 (stereo not given) | inactive | – |
| CC(C)(C)c1cccc(C(C)(C)C)c1O | inactive | – |
| CC(=O)CC(C)(C)O | inactive | – |
| O=c1c(-c2ccc(O)cc2)coc2cc(O)ccc12 | inactive | 14.4 µM (active) and 27 µM (active) |
| CC(C)(C)c1cc(C(C)(C)C)c(O)c(C(C)(C)C)c1 | – | 85 µM (active) |
| OC1CCC(C2CCCCC2)CC1 (stereo not given) | inactive | – |
| NC(=O)N1C(=O)C(C(=O)c2cc(Cl)cs2)c2cc(F)c(Cl)cc21 (stereo not given) | inactive | 32.9 µM (active) |
| COC(=O)CCCCC(=O)OC | inactive | – |
| CCCCCCCCCCCCN1CCCC1=O | – | 11.7 µM (active) |
| CCc1nn(C2CCCCC2)c2cc(C3(C#N)CCC(C(=O)O)CC3)ccc12 (stereo not given) | – | 79.7 µM (active) and 73.6 µM (active) |
| CCN(CC)CCNc1ccc(CNC=O)c2sc3ccc(OC)cc3c(=O)c12 | – | 11.7 µM (active) and 11.8 µM (active) |
| CCCCCCCCCCCCc1ccccc1S(=O)(=O)O | inactive | – |
| C[C@@H]1C[C@H]2[C@@H]3CCC4=CC(=O)C=C[C@]4(C)[C@@]3(F)[C@@H](O)C[C@]2(C)[C@@]1(O)C(=O)COP(=O)(O)O | inactive | – |
| CCCCCCC(=O)O | inactive | – |

| Compound | outcome | AC50 |
| --- | --- | --- |
| Oc1cccc(O)c1 | inactive | – |
| CCCCCCCC(=O)O | inactive | – |
| CN(C)C=O | inactive | – |
| CCC(C)(C)C1CCC(O)CC1 (stereo not given) | inactive | – |
| CC(=O)NC1(c2cccc(F)c2)CCN(CC[C@@]2(c3ccc(Cl)c(Cl)c3)CN(c3ccccc3)C(=O)CO2)CC1 | inactive | – |
| Cc1cc(C)c(O)c(C)c1 | inactive | – |
| c1ccc2c(c1)Cc1ccccc1-2 | inactive | – |
| CCCCOCCO | inactive | – |
| OC1CCCCC1 | inactive | – |
| c1ccc2c(c1)ccc1ccccc12 | inactive | – |
| c1ccc2cc3c(ccc4ccccc43)cc2c1 | inactive | 79.7 µM (active) |
| C#C[C@]1(O)CC[C@H]2[C@@H]3CCC4=CC(=O)CC[C@@H]4[C@H]3CC[C@@]21C | inactive | – |
| CCCCCCCCC(=O)O | inactive | – |
| COc1ccc([N+](=O)[O-])cc1N | inactive | – |
| CC(C)CCCCCCOC(=O)CCCCC(=O)OCCCCCCC(C)C | inactive | – |
| Cc1oc(-c2ccccc2)nc1CCOc1ccc(C[C@H](Nc2ccccc2C(=O)c2ccccc2)C(=O)O)cc1 | – | 0.214 µM (active) |
| CC#C[C@]1(O)CC[C@H]2[C@@H]3CCC4=CC(=O)CCC4=C3[C@@H](c3ccc(N(C)C)cc3)C[C@@]21C | inactive | 0.416 µM (active) |
| CC(C)(C)CC(C)(C)c1ccc(O)c(-n2nc3ccccc3n2)c1 | – | 30 µM (active) and 84.7 µM (active) |
